Experiment [1] is described as follows: Primary qHTS for inhibitors of nuclear receptor binding SET domain protein 2 (NSD2) in an RCH-ACV wild type WT cells (2C) (AID 1645877; note: nearly all actives have a fitted effect of over 70% in size; note: potency is the fitted concentration of half-maximal effect). (In qHTS, concentration-response curves come from the screen itself.)
Experiment [2] can be described thus: Primary qHTS for inhibitors of nuclear receptor binding SET domain protein 2 (NSD2) in an isogenic RCH-ACV NSD2 p.E1099K mutant (9B) (AID 1645876). Note: nearly all actives have a fitted effect of over 70% in size. Note: potency is the fitted concentration of half-maximal effect.
In experiment [3] the target is Catechol O-methyltransferase (Homo sapiens) (UniProt P21964). Description: Confirmatory Screen for Target Class Profiling of Small Molecule Inhibitors of Methyltransferases (AID 1745852). The note with it: MTase-Glo luminescence, SAH detection, recombinant enzyme; measured here: COMT max response; stronger effect = lower value.
Chain of Catechol O-methyltransferase (Homo sapiens) (P21964 whole entry, looked up): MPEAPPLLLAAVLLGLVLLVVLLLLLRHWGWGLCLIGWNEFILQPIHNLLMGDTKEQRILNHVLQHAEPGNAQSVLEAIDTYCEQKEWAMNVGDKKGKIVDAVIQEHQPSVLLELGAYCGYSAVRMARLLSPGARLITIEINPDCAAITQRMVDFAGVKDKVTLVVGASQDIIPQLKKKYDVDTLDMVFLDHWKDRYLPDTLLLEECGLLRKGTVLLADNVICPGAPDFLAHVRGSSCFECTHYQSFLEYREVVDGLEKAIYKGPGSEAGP

“And” between values parts separate entries of the source, which are not always exact repeats. Equal entries are not always repeated. Results filed as inconclusive are left out. The source made the active and inactive calls. Calls come from the whole dose curve; as a rule, active = well fitted curve in the direction sought with a large enough effect; inconclusive = small, poorly fitted or top-dose-only effect, or another doubt; inactive = no such curve, though single readings can be large; an effect the other way counts as inactive or inconclusive.

With `CC(O)c1cc(C(=O)N[C@@H](C)Cn2ccc(-c3ccc(C#N)c(Cl)c3)n2)n[nH]1` (stereo not given in full), the Potency in experiment [1] was 20.9 µM (active).
Regarding `C=C(C(=O)O)C1CC(O)C2(C)CCCC(=C)C2C1` (stereo not given), the Potency result in experiment [2] is “inactive”. Moreover, the activity in experiment [3] is -51%.
`Oc1ccc(CNc2ccccc2F)c2cccnc12`: the Potency is 12.9 µM (active) in experiment [2] and 4.09 µM (active) in experiment [1]. Also, the activity in experiment [3] was -81.9%.
For the molecule `OC[C@@]1(O)CO[C@@H](OC[C@H]2O[C@@H](Oc3c[nH]c4ccccc34)[C@H](O)[C@@H](O)[C@@H]2O)[C@@H]1O`, the Potency result in experiment [1] was “inactive”.
Same read-out and setting: for `CCCCNc1ccc(-c2ccc(CN3CCOCC3)cn2)c(NC2CCC(O)CC2)c1` (stereo not given) the value was 0.796 µM (active).
The same measure, in the same setting: for `C/C(=C/CO)CC[C@@H]1[C@@](C)(O)CCC2C(C)(C)CCC[C@]21C` (stereo not given in full) the value was “inactive”.
As for `COc1cc2c(cc1OC)N1C(=O)C[C@]34C=CCN5CC[C@@H]2[C@@H](CC3)[C@]514`, in experiment [2], the Potency result was “inactive”. In addition, the activity in experiment [3] is -18.8%.
For `C=C1C(OC2OCC(O)C(O)C2O)CC2C(C)(C)C(O)CCC2(C)C1CC/C(C)=C\CO` (stereo not given), in experiment [1], the Potency is 8.93 µM (active).
The same measure, in the same setting: for `CC(=O)O[C@]1(C(C)=O)CC[C@H]2[C@@H]3C[C@H](C)C4=CC(=O)C=C[C@]4(C)[C@@]3(F)[C@@H](O)C[C@@]21C` the value was 0.0129 µM (active).
With `O=C(/C=C/c1ccccc1)OC[C@]12O[C@H]1[C@@H](O)[C@@H]1C=CO[C@@H](O[C@@H]3O[C@H](CO)[C@@H](O)[C@H](O)[C@H]3O)[C@@H]12`, the Potency entry in experiment [2] and in experiment [1] was “inactive” each time. The activity in experiment [3] is -55.2%.
Consider `Cc1cc(O)c(-c2ccc([C@@H](C)CN(C)C)cc2)c2c1[nH]c(=O)c1sccc12`, for which the Potency in experiment [2] and in experiment [1] was 0.0742 µM (active) throughout. In experiment [3], the activity is -22.7%.
On to `CCCCc1nc2cc(/C=C/C(=O)NO)ccc2n1CCN(CC)CC`, for which the Potency was 258 nM (active) and 590 nM (active) in experiment [2]; 230 nM (active) and 525 nM (active) in experiment [1]. Moreover, the activity in experiment [3] is -23.3%.
With `CC/C=C/CC1=C(CCCCC(CCC(=O)O)OC(C)=O)CCC1=O` (stereo not given), the Potency in experiment [1] was 12.7 µM (active).
Regarding `C=C(C(=O)O)[C@@H]1CC[C@@]2(C)CC[C@H](O)[C@@]2(C(C)=O)C1`, in experiment [1], the Potency was 16.3 µM (active). The activity in experiment [3] was -66.3%.
With `COc1cc2c(c(OC)c1CC=C(C)C)C[C@H](c1ccc(O)cc1O)CO2`, the Potency result in experiment [1] was “inactive”.
Same read-out and setting: for `CO[C@H]1O[C@@H]2O[C@]3(C)CC[C@H]4[C@H](C)CC[C@@H]([C@H]1C)[C@@]24OO3` the value was 7.28 µM (active).
Consider `COc1cc(/C=C/C(=O)OC[C@H]2O[C@@](CO)(O[C@H]3O[C@H](CO)[C@@H](O)[C@H](O)[C@H]3O)[C@@H](OC(=O)/C=C/c3ccc(O)c(OC)c3)[C@@H]2O)ccc1O`, for which the Potency result in experiment [2] and in experiment [1] was “inactive” throughout. Also, the activity in experiment [3] is -51%.

These data come from PubChem BioAssay (NCATS).
